Measurements taken from PubChem BioAssay (NCATS).
Results filed as inconclusive are left out. Where a call stands in place of a potency, no number is given. Activity calls are given as the source filed them. Calls come from the whole dose curve.

How the values were obtained:
[1] = Cytotoxicity counterscreen for inhibitors of SARS-CoV-2 cell entry (AID 1645845); note: nearly all actives have a fitted effect of over 50% in size
In short: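 Expi293F/hACE2 cells seeded overnight; cpd pin-transferred in DMSO, 1 h preincubation, + media, 48 h 37 C 5% CO2; ATPLite 1step luminescence; normalized to cells and no cells.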

[2] = Primary qHTS to identify inhibitors of SARS-CoV-2 cell entry (AID 1645846); settings: activity change, negative = inhibition: at 57.1 µM (top of the series) unless noted; note: nearly all actives have a fitted effect of over 45% in size; note: potency is the fitted concentration of half-maximal effect
In short: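 HEK293-ACE2 (Expi293F, stable hACE2), 1500 cells/well, o/n 37C; cpd 23 nL pin, 1 h; MLV-PP w/ SARS-CoV-2-S (Wuhan-Hu-1, Δ19 C-term); 48 h 37C; Bright-Glo luminescence; normalized vs S-PP and bald PP.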

Compound	Potency [1]	Potency [2]	activity change, negative = inhibition [2]	outcome [1]
O=S(=O)(O)c1ccc2nc(-c3ccccc3)[nH]c2c1	inactive	inactive		
OC[C@@H](O)[C@@H](O[C@@H]1O[C@H](CO)[C@H](O)[C@H](O)[C@H]1O)[C@H](O)[C@@H](O)CO	inactive	inactive		
O=C(O)CN(CCN(CC(=O)O)CC(=O)O)CCN(CC(=O)O)CC(=O)O	inactive	inactive		
CC1(C)O[C@H]2CC(=O)OC[C@]23[C@H]2CC[C@@]4(C)[C@H](c5ccoc5)OC(=O)[C@H]5O[C@]54[C@]2(C)C(=O)C[C@@H]13	inactive		-13.1%	
CC(CCc1ccccc1)NCC(O)c1ccc(O)c(C(N)=O)c1 (stereo unspecified)	inactive		-28.2%	
Nc1ncnc2nc[nH]c12	inactive	inactive		
CCO/C([O-])=N/c1c[n+](N2CCOCC2)no1	inactive	inactive		
CC(C)(C)NCC(O)COc1cccc2c1C[C@H](O)[C@H](O)C2 (stereo partly specified)	inactive		4.34%	
Cc1cccc(C)c1NC(=O)CC12CCCN1CCC2	inactive		-23.5%	
O=C1O[C@H](CO)[C@@H](O)[C@H](O)[C@H]1O	inactive		-15.4%	
O=C(O)/C=C\C(=O)O	inactive	inactive		
Cc1cc(O)cc(C)c1Cl	inactive	inactive		
C[C@@H]1O[C@@H]1P(=O)(O)O	inactive		1.53% [at 27.1 µM]	
NC(=O)NC1N=C([O][Al])NC1=O (stereo unspecified)	inactive		-0.751%	
CCCc1c2oc(C(=O)O)cc(=O)c2cc2c(=O)cc(C(=O)O)n(CC)c12	inactive		-16.5%	
NCC[C@H](O)C(=O)N[C@@H]1C[C@H](N)[C@@H](O[C@H]2O[C@H](CN)[C@@H](O)[C@H](O)[C@@H]2O)[C@H](O)[C@@H]1O[C@H]1O[C@H](CO)[C@@H](O)[C@H](N)[C@@H]1O			-28% [at 0.702 µM]	inactive [at 0.702 µM]
Cc1ccc(Cl)c(Nc2ccccc2C(=O)O)c1Cl	inactive		-1.76%	
CNCCCC12CCC(c3ccccc31)c1ccccc12	inactive	28.2 µM (active)		
CNC(=O)c1c(I)c(NC(C)=O)c(I)c(C(=O)O)c1I	inactive	inactive		
CCCCC(=O)OCC(=O)[C@H]1[C@H](C)C[C@H]2[C@@H]3C[C@H](F)C4=CC(=O)C=C[C@]4(C)[C@@]3(F)[C@@H](O)C[C@@]21C	inactive	inactive		
CN1CCC[C@@H]1c1cccnc1	inactive	inactive		
Cc1ccc(C(C)C)c(O)c1	inactive		-6.21%	
CC(C)(S)[C@@H](N)C(=O)O			2.83% [at 5.25 µM]	inactive [at 5.25 µM]
